Experimental data: PubChem BioAssay AID1845226 (National Center for Advancing Translational Sciences (NCATS), 2023)
Records with an inconclusive call do not appear. Entries that show only a call come without a potency. Calls of active or inactive are those of the source. Calls come from the whole dose curve; as a rule, active = well fitted inhibition curve with a large enough effect; inconclusive = small, poorly fitted or top-dose-only effect; inactive = no such curve, though single readings can be large or run the other way.

Assay: Confirmatory fluorescence-based thiol-reactive (MSTI) qHTS assay for identification of artifact compounds
Outline: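 MSTI 4 uM final, PBS pH 7.4 + 2% DMSO; 1 h RT, dark; Ex/Em 525/598 nm; % inhibition vs Acetyl-MSTI (0%) and MSTI (100%), 4-parameter Hill fit.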
Potency is the fitted concentration of half-maximal effect.

SMILES	Potency
COC(=O)c1c(NC(=O)COc2ccc(C(C)C)cc2)sc2c1CCCC2	inactive
Cc1ccc(NC(=O)CCn2cccn2)cc1Cl	inactive
Oc1ccc(-c2nc3ccc(Cl)cn3c2Nc2ccc3c(c2)OCO3)cc1	0.77 µM (active)
O=C(NCCc1ccccc1)C1CCC(CNS(=O)(=O)c2ccccc2)CC1 (centres undefined)	inactive
COC(=O)[C@@H]1[C@H]2C[C@H]3c4[nH]c5cc(OC)ccc5c4CCN3C[C@@H]2C[C@@H](OC(=O)c2cc(OC)c(OC)c(OC)c2)[C@@H]1OC	7.91 µM (active)
COc1ccc(NC(=O)CSc2nc(-c3ccccc3)nc3c2Cc2c(CO)cnc(C)c2O3)cc1Cl	inactive
CCCC(N[C@@H](C)C(=O)N1[C@H](C(=O)O)C[C@@H]2CCCC[C@@H]21)C(=O)OCC (some centres undefined)	inactive
O=C(CSc1nnc(-c2cccc(F)c2)c(-c2cccc(F)c2)n1)NC1CCCCC1	inactive
CCOC(=O)c1sc2cccc(F)c2c1S(=O)(=O)NCc1ccccc1Cl	inactive
Cc1ccc(C)c(N2CCN(S(=O)(=O)c3cc(Br)cc4c3N(C(=O)C3CC3)CC4)CC2)c1	inactive
C=Cc1ccc(Cn2c(C)c(CNCc3cccc(Br)c3)c(C(=O)O)c2C)cc1	inactive
COc1cc(O)c2c(c1)oc(=O)c1c3cc(O)c(O)cc3oc21	1.09 µM (active)
O=C(O)c1c(CNCc2cccc(F)c2)c2ccccc2n1Cc1ccccc1	inactive
C=C1Cc2c(Cl)cc3[nH]c4c5c3c2[C@@]2(O)[C@@H]1C[C@@H]2C(C)(C)O[C@H]5[C@@H]1CC[C@@]2(O)[C@@]35O[C@@H]3[C@@H](O)[C@@H](C(=O)O)O[C@H]5CC[C@]2(C)[C@@]41C	3.86 µM (active)
